Laboratory results taken from PubChem BioAssay AID1159580 (chemical genetic matrix, 2015).
Several values for one entry are separate records, joined by “and”; a condition that tells them apart may be missing. Equal entries are not always repeated. Screen size: about 5,500 compounds; about 2,000 (36%) were called active. Inconclusive results (about 18%) are left out. No stated cut-off is given here; in the data, active means normalized growth mostly below about 0.91 (no sharp cut-off); inconclusive means no clear call, values can overlap the other calls; inactive means mostly above about 0.92. This is one part of the list.

Experiment: chemical genetic growth profiling, strain panel (AID 1159580);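 further: tested at 20 µM; growth read once vehicle control cultures reached saturation at 30 °C; 1 = growth at the plate median or of vehicle wells; lower values mean less growth of the strain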
Conditions: S. cerevisiae deletion strains, growth OD
[1] = locus YAL013W, strain DEP1, hits give low values
[2] = locus YAL040C, strain CLN3, hits give low values
[3] = locus YCL061C, strain MRC1 (second series), hits give low values
[4] = locus YDR363W, strain ESC2, hits give low values
[5] = locus YER002W, strain NOP16, hits give low values
[6] = locus YGR078C, strain PAC10, hits give low values
[7] = locus YJR075W, strain HOC1, hits give low values
[8] = locus YMR263W, strain SAP30, hits give low values
[9] = locus YMR307W, strain GAS1, hits give low values
[10] = locus YNL128W, strain TEP1, hits give low values
[11] = locus YNL175C, strain NOP13, hits give low values
[12] = locus YNL197C, strain WHI3, hits give low values
[13] = locus YNL224C, strain SQS1, hits give low values
[14] = locus YNL322C, strain KRE1, hits give low values
[15] = locus YOR083W, strain WHI5 (second series), hits give low values
[16] = locus YPL241C, strain CIN2, hits give low values
[17] = locus YDR150W, strain NUM1, hits give low values
[18] = locus YNL153C, strain GIM3, hits give low values
[19] = locus YPL055C, strain LGE1, hits give low values

Measured: normalized growth

C[C@@H](Oc1ccc(Oc2cnc3ccc(Cl)cc3n2)cc1)C(=O)O
inactive: [1] 1.04 | [2] 1.04 | [3] 1 | [4] 1.01 | [5] 0.995 | [6] 1.01 | locus YGR229C, strain SMI1, hits give low values 1.02 | [7] 1 | [8] 1.01 | [9] 0.983 | [10] 0.996 | [11] 0.984 | [12] 0.996 | [13] 0.997 | [14] 1 | [15] 1 | [16] 1

Clc1ccc(Oc2ccnc3cc(Cl)ccc23)cc1
inactive: locus YAR019C, strain CDC15, hits give low values 0.898 | locus YBL105C, strain PKC1, hits give low values 0.923 | locus YBR135W, strain CKS1, hits give low values 0.913 | locus YBR136W, strain MEC1, hits give low values 0.922 | locus YBR160W, strain CDC28, hits give low values 0.918 | locus YBR229C, strain ROT2, hits give low values 0.956 | locus YDL017W, strain CDC7, hits give low values 0.919 | locus YDL028C, strain MPS1, hits give low values 0.926 | locus YDL101C, strain DUN1, hits give low values 0.915 and 0.93 | locus YDL108W, strain KIN28, hits give low values 0.921 | locus YDL132W, strain cdc53, hits give low values 0.91 | locus YDL214C, strain PRR2, hits give low values 0.745 | locus YDR052C, strain DBF4, hits give low values 0.918 | locus YDR054C, strain cdc34, hits give low values 0.894 | [17] 0.943 | locus YDR226W, strain ADK1, hits give low values 0.903 | locus YEL061C, strain CIN8, hits give low values 0.944 | locus YFL009W, strain cdc4, hits give low values 0.903 | locus YFL029C, strain CAK1, hits give low values 0.898 | locus YFR003C, strain YPI1, hits give low values 0.916 | locus YFR019W, strain FAB1, hits give low values 0.893 | locus YFR028C, strain CDC14, hits give low values 0.908 | locus YGR052W, strain FMP48, hits give low values 0.659 | locus YGR092W, strain DBF2, hits give low values 0.627 | locus YHR079C, strain IRE1, hits give low values 0.546 | locus YHR082C, strain KSP1, hits give low values 0.626 | locus YHR087W, strain rtc3, hits give low values 0.923 | locus YHR205W, strain SCH9, hits give low values 0.704 | locus YIL147C, strain SLN1, hits give low values 0.924 | locus YJL128C, strain PBS2, hits give low values 0.865 | locus YJR016C, strain ILV3, hits give low values 0.914 | locus YJR043C, strain POL32, hits give low values 0.964 | locus YJR066W, strain TOR1 (second series), hits give low values 0.684 | locus YJR066W, strain TOR1, hits give low values 0.544 | locus YKL048C, strain ELM1, hits give low values 0.888 | locus YKL067W, strain YNK1, hits give low values 0.735 | locus YKL101W, strain HSL1, hits give low values 0.772 | locus YKL193C, strain SDS22, hits give low values 0.911 | locus YLR058C, strain SHM2 (second series), hits give low values 0.951 | locus YLR133W, strain CKI1, hits give low values 0.772 | locus YLR262C, strain YPT6, hits give low values 0.817 | locus YLR403W, strain SFP1, hits give low values 0.675 | locus YML070W, strain DAK1, hits give low values 0.681 | locus YML094W, strain GIM5, hits give low values 0.994 | locus YMR001C, strain CDC5, hits give low values 0.908 | locus YMR219W, strain ESC1, hits give low values 0.948 | [8] 0.945 | locus YMR277W, strain FCP1, hits give low values 0.915 | locus YNL006W, strain LST8, hits give low values 0.92 | locus YNL020C, strain ARK1, hits give low values 0.762 | [18] 0.98 | locus YNL207W, strain RIO2, hits give low values 0.906 | locus YNL222W, strain SSU72, hits give low values 0.916 | locus YNL298W, strain CLA4 (second series), hits give low values 0.924 | locus YNL307C, strain MCK1 (second series), hits give low values 0.701 | [14] 0.947 | locus YOL078W, strain AVO1, hits give low values 0.904 | locus YOR061W, strain CKA2, hits give low values 0.792 | locus YOR329C, strain SCD5, hits give low values 0.912 | [19] 0.887 | locus YPL209C, strain IPL1, hits give low values 0.918 | locus YPR025C, strain CCL1, hits give low values 0.914 | locus YPR106W, strain ISR1, hits give low values 0.896 | locus YPR111W, strain DBF20, hits give low values 0.89 | strain TSCII, hits give low values 0.9
active: [1] 0.909 | locus YDR477W, strain SNF1, hits give low values 0.678 | locus YER123W, strain YCK3, hits give low values 0.517 | locus YER133W, strain GLC7, hits give low values 0.613 | locus YGR040W, strain KSS1, hits give low values 0.67 | [6] 0.92 | locus YHR030C, strain SLT2, hits give low values 0.235 and 0.376 | locus YJL095W, strain BCK1, hits give low values 0.49 | locus YJL157C, strain FAR1, hits give low values 0.683 | [7] 0.804 | locus YKL203C, strain TOR2, hits give low values 0.68 | locus YLR039C, strain RIC1, hits give low values 0.779 | locus YLR085C, strain ARP6, hits give low values 0.499 | locus YLR113W, strain HOG1, hits give low values 0.379 | locus YMR205C, strain PFK2 (second series), hits give low values 0.742 | locus YNL161W, strain CBK1, hits give low values 0.897 | locus YNL183C, strain NPR1, hits give low values 0.456 | locus YNR030W, strain Alg12, hits give low values 0.802 | locus YOL136C, strain PFK27, hits give low values 0.668 | locus YOR119C, strain RIO1, hits give low values 0.684 | locus YOR231W, strain MKK1, hits give low values 0.489 | locus YPL031C, strain PHO85, hits give low values 0.599 | locus YPL153C, strain RAD53, hits give low values 0.659 | locus YPL204W, strain HRR25, hits give low values 0.598 | [16] 0.638 | locus YPL256C, strain CLN2, hits give low values 0.447 | locus YPR135W, strain CTF4, hits give low values 0.325 | strain NNK1, hits give low values 0.88

Clc1cnc(Oc2ccc(Oc3ncc(Cl)cc3Cl)cc2)c(Cl)c1
inactive: [1] 1.03 | [2] 1.01 | [3] 1.01 | [17] 1.01 | [4] 1.03 | [5] 0.995 | [9] 1.02 | [10] 1.01 | [18] 1 | [11] 1 | [12] 1.02 | [13] 1.02 | [15] 1.06 | [19] 1.04 | [16] 1.01

NC(=NCc1ccc(Cl)c(Cl)c1)NC(=O)c1nc(Cl)c(N)nc1N
inactive: [2] 1.01 | [3] 0.999 | [4] 0.992 | [5] 1.01 | [8] 1.01 | [9] 0.993 | [18] 0.995 | [11] 1.02 | [12] 1.03 | [13] 1.03 | [14] 0.966 | [15] 1.01

CC(=O)OCC1=C(C(=O)O)N2C(=O)[C@@H](NC(=O)CCC[C@@H](N)C(=O)O)[C@H]2SC1
inactive: [2] 0.993 | [3] 1 | [17] 1.01 | [4] 1.03 | [5] 1.02 | [6] 0.993 | [9] 0.997 | [10] 0.98 | [11] 1.01 | [12] 1.02 | [13] 1.03 | [15] 1.04 | [19] 1.01 | [16] 1

c1ccc2c(c1)[I+]c1ccccc1-2
inactive: [2] 1.05 | [5] 1.02 | [11] 1.03 | [12] 0.958
active: [1] 0.513 | [3] 0.63 | [4] 0.302 | [7] 0.429 | [13] 0.892 | [15] 0.569 | [16] 0.517
